Measurements: PubChem BioAssay AID1159580 (chemical genetic matrix, 2015)
Hit rate of the full screen: of about 5,500 compounds, about 2,000 (36%) were called active. About 18% were inconclusive and are not listed. Cut-off read from the data, not from the text of the source: active = normalized growth mostly below about 0.91 (no sharp cut-off); inconclusive = no clear call, values can overlap the other calls; inactive = mostly above about 0.92. The list shows a part of the results.

Assay: chemical genetic growth profiling, strain panel (AID 1159580);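 note: tested at 20 µM; growth read once vehicle control cultures reached saturation at 30 °C; 1 = growth at the plate median or of vehicle wells; lower values mean less growth of the strain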
Details: growth OD
[1] = S. cerevisiae deletion strains, locus YAL013W, strain DEP1, hits give low values
[2] = S. cerevisiae deletion strains, locus YBR229C, strain ROT2, hits give low values
[3] = S. cerevisiae deletion strains, locus YCL061C, strain MRC1, hits give low values
[4] = S. cerevisiae deletion strains, locus YDL101C, strain DUN1, hits give low values
[5] = S. cerevisiae deletion strains, locus YDL134C, strain PPH21, hits give low values
[6] = S. cerevisiae deletion strains, locus YDR150W, strain NUM1, hits give low values
[7] = S. cerevisiae deletion strains, locus YEL061C, strain CIN8, hits give low values
[8] = S. cerevisiae deletion strains, locus YGR078C, strain PAC10, hits give low values
[9] = S. cerevisiae deletion strains, locus YHR030C, strain SLT2, hits give low values
[10] = S. cerevisiae deletion strains, locus YJR043C, strain POL32, hits give low values
[11] = S. cerevisiae deletion strains, locus YJR075W, strain HOC1, hits give low values
[12] = S. cerevisiae deletion strains, locus YKL190W, strain CNB1, hits give low values
[13] = S. cerevisiae deletion strains, locus YLR039C, strain RIC1, hits give low values
[14] = S. cerevisiae deletion strains, locus YLR058C, strain SHM2 (second series), hits give low values
[15] = S. cerevisiae deletion strains, locus YLR085C, strain ARP6, hits give low values
[16] = S. cerevisiae deletion strains, locus YLR262C, strain YPT6, hits give low values
[17] = S. cerevisiae deletion strains, locus YML094W, strain GIM5, hits give low values
[18] = S. cerevisiae deletion strains, locus YMR219W, strain ESC1, hits give low values
[19] = S. cerevisiae deletion strains, locus YMR263W, strain SAP30, hits give low values
[20] = S. cerevisiae deletion strains, locus YMR307W, strain GAS1, hits give low values
[21] = S. cerevisiae deletion strains, locus YNL128W, strain TEP1, hits give low values
[22] = S. cerevisiae deletion strains, locus YNL153C, strain GIM3, hits give low values
[23] = S. cerevisiae deletion strains, locus YNL298W, strain CLA4 (second series), hits give low values
[24] = S. cerevisiae deletion strains, locus YNL322C, strain KRE1, hits give low values
[25] = S. cerevisiae deletion strains, locus YNR030W, strain Alg12, hits give low values
[26] = S. cerevisiae deletion strains, locus YOL006C, strain TOP1, hits give low values
[27] = S. cerevisiae deletion strains, locus YPL055C, strain LGE1, hits give low values
[28] = S. cerevisiae deletion strains, locus YPL241C, strain CIN2, hits give low values
[29] = S. cerevisiae deletion strains, locus YPR135W, strain CTF4, hits give low values
[30] = S. cerevisiae deletion strains, locus YJL187C, strain SWE1, hits give low values

Measured: normalized growth

Cc1cccc2c1N(C(=S)Nc1ccccc1Cl)CCC2
inactive: [1] 0.966 | [4] 0.972 | [6] 1.01 | S. cerevisiae deletion strains, locus YGR229C, strain SMI1, hits give low values 0.997 | [10] 0.997 | [14] 0.95 | [19] 0.915 | [21] 0.914 | [24] 0.989 | [25] 0.906 | [27] 0.93 | [28] 0.859
active: [2] 0.821 | [3] 0.898 | [5] 0.911 | [7] 0.845 | [8] 0.907 | [9] 0.331 | S. cerevisiae deletion strains, locus YHR087W, strain rtc3, hits give low values 0.787 | [11] 0.876 | [12] 0.648 | [13] 0.439 | [15] 0.602 | [16] 0.406 | [17] 0.712 | [18] 0.851 | [20] 0.219 | [22] 0.913 | [23] 0.582 | [26] 0.508 | [29] 0.273

CN1CCc2cccc(Cl)c2CC1
inactive: [1] 0.986 | S. cerevisiae deletion strains, locus YAL040C, strain CLN3, hits give low values 1 | S. cerevisiae deletion strains, locus YCL061C, strain MRC1 (second series), hits give low values 1.01 | S. cerevisiae deletion strains, locus YDR363W, strain ESC2, hits give low values 1 | S. cerevisiae deletion strains, locus YER002W, strain NOP16, hits give low values 1 | [11] 0.993 | [20] 1.01 | S. cerevisiae deletion strains, locus YNL175C, strain NOP13, hits give low values 1.01 | S. cerevisiae deletion strains, locus YNL197C, strain WHI3, hits give low values 1.01 | S. cerevisiae deletion strains, locus YNL224C, strain SQS1, hits give low values 1 | [24] 1 | S. cerevisiae deletion strains, locus YOR083W, strain WHI5 (second series), hits give low values 1.01 | [27] 0.998

CC(=O)CC(=O)Nc1ccccc1Cl
inactive: [1] 1 | [2] 0.997 | [4] 0.979 | [5] 0.998 | [6] 0.97 | [7] 1.02 | [8] 0.993 | [9] 0.966 | [30] 0.995 | [10] 0.982 | [11] 1.03 | [12] 1.01 | [13] 0.993 | [14] 1.01 | [15] 0.967 | [16] 1.02 | [17] 1.02 | [18] 0.993 | [19] 0.999 | [20] 0.947 | [21] 0.987 | [22] 1.02 | [23] 1 | [24] 0.992 | [25] 1 | [26] 1.01 | [27] 1 | [28] 0.978 | [29] 0.925 | S. cerevisiae strains, strain wild type, hits give low values 0.971

N[C@@H](CC(=O)N1CCn2c(nnc2C(F)(F)F)C1)Cc1cc(F)c(F)cc1F
inactive: S. cerevisiae deletion strains, locus YAL021C, strain ccr4, hits give low values 0.992 | S. cerevisiae deletion strains, locus YAL026C, strain drs2, hits give low values 0.97 | S. cerevisiae deletion strains, locus YAL030W, strain snc1, hits give low values 0.985 | S. cerevisiae deletion strains, locus YBL061C, strain skt5, hits give low values 0.985 | S. cerevisiae deletion strains, locus YBR009C, strain hhf1, hits give low values 0.949 | S. cerevisiae deletion strains, locus YBR023C, strain chs3, hits give low values 0.993 | S. cerevisiae deletion strains, locus YBR171W, strain sec66, hits give low values 0.992 | S. cerevisiae deletion strains, locus YBR231C, strain swc5, hits give low values 0.995 | S. cerevisiae deletion strains, locus YBR279W, strain paf1, hits give low values 0.988 | S. cerevisiae deletion strains, locus YCL011C, strain gbp2, hits give low values 0.982 | S. cerevisiae deletion strains, locus YCL016C, strain dcc1, hits give low values 0.992 | [3] 0.987 | S. cerevisiae deletion strains, locus YCL069W, strain vba3, hits give low values 0.984 | S. cerevisiae deletion strains, locus YCR088W, strain abp1, hits give low values 0.984 | S. cerevisiae deletion strains, locus YDL005C, strain med2, hits give low values 0.983 | S. cerevisiae deletion strains, locus YDL040C, strain nat1, hits give low values 0.992 | S. cerevisiae deletion strains, locus YDR001C, strain nth1, hits give low values 0.985 | S. cerevisiae deletion strains, locus YDR069C, strain doa4, hits give low values 0.971 | S. cerevisiae deletion strains, locus YDR137W, strain rgp1, hits give low values 1.01 | S. cerevisiae deletion strains, locus YDR159W, strain sac3, hits give low values 0.952 | S. cerevisiae deletion strains, locus YDR195W, strain ref2 0.941 | S. cerevisiae deletion strains, locus YDR297W, strain sur2, hits give low values 0.978 | S. cerevisiae deletion strains, locus YDR334W, strain swr1, hits give low values 0.982 | S. cerevisiae deletion strains, locus YDR335W, strain msn5, hits give low values 0.991 | S. cerevisiae deletion strains, locus YDR392W, strain spt3, hits give low values 0.887 | S. cerevisiae deletion strains, locus YEL003W, strain gim4, hits give low values 0.966 | S. cerevisiae deletion strains, locus YEL037C, strain rad23, hits give low values 0.983 | S. cerevisiae deletion strains, locus YEL061C, strain CIN8 (second series), hits give low values 0.983 | S. cerevisiae deletion strains, locus YER015W, strain faa2, hits give low values 0.978 | S. cerevisiae deletion strains, locus YER016W, strain bim1, hits give low values 0.995 | S. cerevisiae deletion strains, locus YER111C, strain swi4, hits give low values 0.988 | S. cerevisiae deletion strains, locus YER155C, strain BEM2 (second series), hits give low values 0.966 | S. cerevisiae deletion strains, locus YFR010W, strain ubp6, hits give low values 0.975 | S. cerevisiae deletion strains, locus YGL167C, strain pmr1, hits give low values 0.964 | S. cerevisiae deletion strains, locus YGL173C, strain kem1, hits give low values 0.985 | S. cerevisiae deletion strains, locus YGL227W, strain vid30, hits give low values 0.967 | S. cerevisiae deletion strains, locus YGL240W, strain doc1, hits give low values 0.981 | S. cerevisiae deletion strains, locus YGL253W, strain hxk2, hits give low values 0.996 | S. cerevisiae deletion strains, locus YHR013C, strain ard1, hits give low values 0.944 | S. cerevisiae deletion strains, locus YHR027C, strain rpn1, hits give low values 0.985 | [9] 1.03 | S. cerevisiae deletion strains, locus YHR079C, strain IRE1, hits give low values 0.985 | S. cerevisiae deletion strains, locus YHR142W, strain chs7, hits give low values 1.01 | S. cerevisiae deletion strains, locus YJL092W, strain hpr5, hits give low values 0.989 | S. cerevisiae deletion strains, locus YJL095W, strain BCK1 (second series), hits give low values 0.993 | S. cerevisiae deletion strains, locus YJL095W, strain BCK1, hits give low values 0.96 | S. cerevisiae deletion strains, locus YJL115W, strain asf1, hits give low values 0.984 | S. cerevisiae deletion strains, locus YJL129C, strain trk1, hits give low values 1.01 | S. cerevisiae deletion strains, locus YJL154C, strain vps35, hits give low values 0.987 | S. cerevisiae deletion strains, locus YJL164C, strain tpk1, hits give low values 1 | S. cerevisiae deletion strains, locus YJL166W, strain qcr8, hits give low values 0.993 | [30] 0.98 | S. cerevisiae deletion strains, locus YJR066W, strain TOR1, hits give low values 0.928 | S. cerevisiae deletion strains, locus YKL160W, strain elf1, hits give low values 1.01 | S. cerevisiae deletion strains, locus YKR026C, strain gcn3, hits give low values 0.972 | S. cerevisiae deletion strains, locus YKR091W, strain srl3, hits give low values 0.955 | S. cerevisiae deletion strains, locus YLL001W, strain dnm1, hits give low values 0.992 | S. cerevisiae deletion strains, locus YLL026W, hits give low values 0.995 | S. cerevisiae deletion strains, locus YLL041C, strain sdh2, hits give low values 0.994 | S. cerevisiae deletion strains, locus YLR027C, strain aat2, hits give low values 0.988 | S. cerevisiae deletion strains, locus YLR113W, strain HOG1, hits give low values 0.978 | S. cerevisiae deletion strains, locus YLR221C, strain rsa3, hits give low values 0.989 | S. cerevisiae deletion strains, locus YLR258W, strain gsy2, hits give low values 0.979 | S. cerevisiae deletion strains, locus YLR262C, strain YPT6 (second series), hits give low values 1 | S. cerevisiae deletion strains, locus YLR320W, strain mms22, hits give low values 0.998 | S. cerevisiae deletion strains, locus YLR342W, strain FKS1, hits give low values 0.958 | S. cerevisiae deletion strains, locus YLR357W, strain rsc2, hits give low values 0.989 | S. cerevisiae deletion strains, locus YLR370C, strain arc18, hits give low values 0.977 | S. cerevisiae deletion strains, locus YLR384C, strain iki3, hits give low values 0.969 | S. cerevisiae deletion strains, locus YML120C, strain ndi1, hits give low values 0.988 | S. cerevisiae deletion strains, locus YMR058W, strain fet3, hits give low values 0.977 | S. cerevisiae deletion strains, locus YMR125W, strain sto1, hits give low values 0.974 | S. cerevisiae deletion strains, locus YMR129W, hits give low values 0.984 | S. cerevisiae deletion strains, locus YMR205C, strain PFK2, hits give low values 0.96 | S. cerevisiae deletion strains, locus YMR231W, strain pep5, hits give low values 0.977 | S. cerevisiae deletion strains, locus YNL071W, strain lat1, hits give low values 0.979 | S. cerevisiae deletion strains, locus YNL183C, strain NPR1, hits give low values 0.898 | S. cerevisiae deletion strains, locus YNL209W, strain ssb2, hits give low values 0.986 | S. cerevisiae deletion strains, locus YNL248C, strain rpa49, hits give low values 1.01 | S. cerevisiae deletion strains, locus YNL322C, strain KRE1 (second series), hits give low values 0.975 | S. cerevisiae deletion strains, locus YNR049C, strain mso1, hits give low values 0.98 | S. cerevisiae deletion strains, locus YOR001W, strain rrp6, hits give low values 1.01 | S. cerevisiae deletion strains, locus YOR070C, strain gyp1, hits give low values 0.995 | S. cerevisiae deletion strains, locus YOR080W, strain dia2, hits give low values 0.976 | S. cerevisiae deletion strains, locus YOR083W, strain WHI5, hits give low values 1.01 | S. cerevisiae deletion strains, locus YOR106W, strain vam3, hits give low values 0.994 | S. cerevisiae deletion strains, locus YOR231W, strain MKK1, hits give low values 0.975 | S. cerevisiae deletion strains, locus YOR265W, strain rbl2, hits give low values 0.993 | S. cerevisiae deletion strains, locus YOR270C, strain vph1, hits give low values 0.984 | S. cerevisiae deletion strains, locus YOR290C, strain snf2, hits give low values 0.903 | S. cerevisiae deletion strains, locus YPL051W, strain arl3, hits give low values 1.01 | S. cerevisiae deletion strains, locus YPL078C, strain atp4, hits give low values 0.992 | S. cerevisiae deletion strains, locus YPL106C, strain sse1, hits give low values 0.976 | S. cerevisiae deletion strains, locus YPL240C, strain hsp82, hits give low values 0.965 | S. cerevisiae deletion strains, locus YPL256C, strain CLN2, hits give low values 0.981
